# Test results taken from PubChem BioAssay.
# Activity calls are given as the source filed them.
# Assays:
# [1] = test system: XIP peptide (Xip251-270) binding; assay: small-molecule binders of XIP peptide, primary screen, biochemical, small-molecule microarray, fluorescence 635/667 nm, 0.1 µg/mL protein (AID 1182); conditions: fluorescent protein binding, 635 nm, higher = more signal, called active from +8 up or from −8 down
# [2] = test system: XIP peptide (Xip251-270); assay: small-molecule binders of XIP peptide, primary screen, biochemical, small-molecule microarray, fluorescence 635/667 nm, 0.5 µg/mL protein (AID 1183); conditions: small-molecule microarray binding, fluorescence 635 nm; higher = more signal
# [3] = Plasmodium falciparum growth inhibition, primary screen, strain 3D7, DAPI fluorescence, 100 nL (AID 1184);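 note: parasites grown inside human red blood cells in medium with human serum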; conditions: P. falciparum 3D7 growth, 3 d, higher = more signal
# [4] = biological target: Homeobox protein Hox-A13 (Mus musculus) (UniProt Q62424); assay: inhibitors of HoxA13-DNA binding, primary screen, biochemical, fluorescence polarization, labeled oligonucleotide (AID 1185); conditions: 15 min, higher = more signal, called active from +8 up or from −8 down
# Sequence of Homeobox protein Hox-A13 (Mus musculus) (Q62424 whole entry, looked up): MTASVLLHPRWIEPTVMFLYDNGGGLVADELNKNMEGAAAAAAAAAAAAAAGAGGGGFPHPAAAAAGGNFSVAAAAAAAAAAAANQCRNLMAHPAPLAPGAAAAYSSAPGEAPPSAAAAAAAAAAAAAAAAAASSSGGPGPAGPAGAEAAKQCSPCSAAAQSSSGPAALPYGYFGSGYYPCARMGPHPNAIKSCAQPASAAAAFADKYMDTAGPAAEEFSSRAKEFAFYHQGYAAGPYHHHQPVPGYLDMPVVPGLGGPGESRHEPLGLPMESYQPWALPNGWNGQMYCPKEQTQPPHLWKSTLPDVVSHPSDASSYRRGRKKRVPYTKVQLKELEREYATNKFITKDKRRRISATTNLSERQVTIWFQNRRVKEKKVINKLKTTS
Compound,composite z-score [1],composite z-score [2],z-score [3],z-score [4]
CO[C@@H]1COC(=O)[C@H](CCSC)NC(=O)CC=C[C@@H](C)COC(=O)[C@H](C)NC(=O)CC=C[C@H]1C,-0.665 (inactive),0.909,-0.131,-0.042 (inactive)
Cc1cc2c(c(=O)o1)[C@@H](O)[C@H]1O[C@H]1C2=O,-0.483 (inactive),0.274,-0.807,-1.3 (inactive)
COc1ccc(O[C@H]2C=C[C@@H](c3ccccc3)O[C@@H]2COC(=O)CCC(C)=NOC[C@@H](O)[C@H]2O[C@@H]3OC(C)(C)O[C@@H]3[C@H]2O)cc1,0.162 (inactive),-0.0871,0.651,-5.83 (inactive)
COC(=O)CC=C[C@@H](C)[C@H](OCc1cccc(-c2ccccc2)c1)C1CCCCC1,0.704 (inactive),0.881,-0.257,-1.35 (inactive)
O=C1C=C[C@@H](O)[C@@H]2[C@@H]3C(=O)N(c4ccc(F)cc4F)C(=O)[C@@H]3CC[C@@H]12,0.25 (inactive),0.165,0.262,0.159 (inactive)
COc1cccc([C@H]2Oc3ccc(OC)cc3C(=NOC[C@@H](C)[C@H](OCc3ccccc3)C(C)C)[C@@H]2O)c1,0.305 (inactive),-0.724,-0.157,-0.308 (inactive)
CCCCC#C[C@@H]1C=C[C@H](OC(C)=O)[C@@H](COC(C)=O)O1,1.45 (inactive),0.641,0.247,-4.35 (inactive)
CCc1cc2c(nc1CC)CCN(CCC(C)=NO[C@H](C)c1cn([C@H](CO)Cc3ccccc3)nn1)C2,0.076 (inactive),0.284,-1.91,-5.78 (inactive)
CON=C[C@@H](NS(=O)(=O)c1ccc(C)cc1)[C@H](C)C=CCC(=O)OC,0.212 (inactive),0.332,1.25,1.12 (inactive)
COC(=O)[C@@H]1CC[C@@H](C)[C@H](c2ccc(Br)cc2)N1,-0.0456 (inactive),0.0425,0.303,-1.98 (inactive)
COC(=O)CC=C[C@@H](C)[C@@H](C=NO[C@@H](C)c1cn([C@H](CO)Cc2ccccc2)nn1)OC,-0.179 (inactive),0.0522,0.141,-0.41 (inactive)
CC(C)(C)N1C(=O)[C@H]2[C@H]3[C@H](O)[C@H](O)CC(=NOCc4ccccc4)[C@H]3CC[C@H]2C1=O,0.082 (inactive),-0.112,0.195,-4.16 (inactive)
CCOC(=O)[C@H](CC(C)C)NC(=O)CCC1CC(OC(=O)NCc2cccc3ccccc23)CC2(CCCC(COC(=O)NCc3cccc(C(F)(F)F)c3)O2)O1 (some centres undefined),-0.364 (inactive),-0.298,0.688,-0.443 (inactive)
CCN1C(=O)[C@@H]2[C@H]3C(=CC[C@@H]2C1=O)C1(OCCCO1)[C@H]1O[C@H]1[C@H]3O,0.645 (inactive),0.689,-1.63,-10.9 (active)
CCOC(=O)[C@H](Cc1ccccc1)NC(=O)CCC1CC(OC(=O)NCCc2ccc(F)cc2)CC2(CCCC(COC(=O)NCCc3ccccc3OC)O2)O1 (some centres undefined),-0.157 (inactive),0.525,-1.94,-2.27 (inactive)
CC(=O)O[C@H]1C2=CO[C@H](C)[C@H]3[C@H]4C5=C([C@H](O)[C@H]6O[C@H]6C5=O)[C@H](OC4C)[C@@]23C(=O)[C@@H]2O[C@@H]21 (some centres undefined),0.533 (inactive),-0.406,-1.24,-1.02 (inactive)
CC(C)=CCCC(C)=CCON=C1C[C@@H](O)[C@@H](O)[C@@H]2[C@@H]3C(=O)N(C[C@@H]4CCCO4)C(=O)[C@@H]3CC[C@H]12,0.243 (inactive),0.378,-0.0721,-3.8 (inactive)
CC(C)CON=C1C[C@@H](O)[C@@H](O)[C@@H]2[C@@H]3C(=O)N(C4CCCCC4)C(=O)[C@@H]3CC[C@H]12,0.273 (inactive),0.793,-0.0504,0.866 (inactive)
CCCCC#C[C@@H]1C=C[C@H](Oc2ccc(C(=O)OC)cc2)[C@@H](COC(=O)OCC)O1,-0.464 (inactive),0.522,-0.332,-5.73 (inactive)
COC(=O)[C@@H]1CC[C@H](C)[C@@H](c2ccc(C)cc2)N1C(=O)c1ccc(C=NO[C@H](C)c2cn([C@H](CO)Cc3ccccc3)nn2)cc1,-0.402 (inactive),0.658,-1.76,-5.94 (inactive)
CCN1C(=O)[C@H]2[C@H]3[C@H](O)[C@H](O)CC(=O)[C@H]3CC[C@H]2C1=O,0.809 (inactive),0.453,1.05,0.0412 (inactive)
